According to PubChem BioAssay (NCATS):
Inconclusive results are not listed. The source made the active and inactive calls. Calls come from the whole dose curve; as a rule, active = well fitted curve in the direction sought with a large enough effect; inconclusive = small, poorly fitted or top-dose-only effect, or another doubt; inactive = no such curve, though single readings can be large; an effect the other way counts as inactive or inconclusive.

Tests used:
[1] = biological target: Ubiquitin carboxyl-terminal hydrolase 1 (Homo sapiens) (UniProt O94782); assay: Inhibitors of USP1/UAF1: Pilot qHTS (AID 504865); details: purified USP1/UAF1, Ub-rhodamine cleavage fluorescence; series mostly up to 114 µM;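 note: rhodamine fluorescence freed from ubiquitin-rhodamine substrate followed over time; top concentration of the series differs between compounds; % is set by controls: 0 for no effect and ±100 for the full control effect; nearly all actives have a fitted effect of over 35% in size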
Ubiquitin carboxyl-terminal hydrolase 1 (Homo sapiens), sequence (O94782 whole entry, looked up): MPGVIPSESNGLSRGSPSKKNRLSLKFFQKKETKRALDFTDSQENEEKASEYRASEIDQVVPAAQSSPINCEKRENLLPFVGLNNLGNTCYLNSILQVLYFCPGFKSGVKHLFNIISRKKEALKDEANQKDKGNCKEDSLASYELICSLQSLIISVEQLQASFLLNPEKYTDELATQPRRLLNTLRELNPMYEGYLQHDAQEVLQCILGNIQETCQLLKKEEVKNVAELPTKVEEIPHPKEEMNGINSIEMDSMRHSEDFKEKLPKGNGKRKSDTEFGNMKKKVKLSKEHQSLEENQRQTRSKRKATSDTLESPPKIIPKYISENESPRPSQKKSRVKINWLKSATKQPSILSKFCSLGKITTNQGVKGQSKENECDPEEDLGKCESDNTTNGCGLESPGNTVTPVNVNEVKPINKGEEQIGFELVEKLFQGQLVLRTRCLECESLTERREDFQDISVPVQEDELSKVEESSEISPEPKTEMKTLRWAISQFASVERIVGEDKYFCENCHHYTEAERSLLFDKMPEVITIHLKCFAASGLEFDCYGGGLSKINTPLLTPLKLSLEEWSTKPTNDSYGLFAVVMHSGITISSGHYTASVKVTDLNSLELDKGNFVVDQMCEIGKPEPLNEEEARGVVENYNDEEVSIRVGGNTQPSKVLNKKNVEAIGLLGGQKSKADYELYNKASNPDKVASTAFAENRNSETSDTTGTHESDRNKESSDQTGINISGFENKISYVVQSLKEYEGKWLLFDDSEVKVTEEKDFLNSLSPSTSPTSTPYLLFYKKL
Procedure, shortened: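 USP1/UAF1 complex (1nM) preincubated with compound 15 min at room temperature, then Ub-Rho substrate (150nM final) added. Fluorescence read kinetically at 480/540 nm, 6 reads every 60 seconds. Buffer: 50mM HEPES pH 7.8, 0.5mM EDTA, 0.1 mg/ml BSA, 1mM TCEP, 0.01% Tween-20.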

[2] = biological target: Luciferin 4-monooxygenase (Photinus pyralis) (UniProt P08659); assay: Biochemical firefly luciferase enzyme assay for NPC (AID 624030);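 note: purified P. pyralis luciferase at 10 nM with luciferin and ATP substrate; 0% = DMSO and -100% = full luciferase inhibition by PTC124 control; nearly all actives have a fitted effect of over 70% in size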; details: purified P. pyralis luciferase, luminescence, 5 min; series mostly up to 58.6 µM
Luciferin 4-monooxygenase (Photinus pyralis), sequence (P08659 whole entry, looked up): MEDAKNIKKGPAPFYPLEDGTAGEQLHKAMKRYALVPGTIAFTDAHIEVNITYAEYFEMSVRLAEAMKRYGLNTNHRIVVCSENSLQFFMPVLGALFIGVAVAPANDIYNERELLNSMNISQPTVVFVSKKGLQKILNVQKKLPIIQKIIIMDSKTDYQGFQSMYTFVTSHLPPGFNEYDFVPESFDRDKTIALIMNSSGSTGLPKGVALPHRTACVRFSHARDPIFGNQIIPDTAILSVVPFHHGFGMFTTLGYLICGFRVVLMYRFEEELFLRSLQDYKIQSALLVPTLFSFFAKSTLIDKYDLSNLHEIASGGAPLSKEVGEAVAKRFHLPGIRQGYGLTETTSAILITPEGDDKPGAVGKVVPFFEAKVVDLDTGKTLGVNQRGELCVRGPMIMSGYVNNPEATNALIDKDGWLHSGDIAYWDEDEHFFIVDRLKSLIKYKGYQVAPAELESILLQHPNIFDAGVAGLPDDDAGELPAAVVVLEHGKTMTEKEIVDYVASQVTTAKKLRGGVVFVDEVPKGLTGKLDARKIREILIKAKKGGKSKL
Procedure, shortened: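 Purified P. pyralis luciferase at 10 nM in 50 mM Tris Acetate (final), luminescence read within 5 minutes of enzyme addition to compounds. Activity normalised to PTC124 versus DMSO; concentration-response curves classed by r2, magnitude and activity.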

[3] = S16 Schwann cell viability assay (CellTiter-Glo assay) (AID 624031); details: S16 rat Schwann cells viability, 24 h; series mostly up to 57.5 µM;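 note: native untransfected S16 rat Schwann cells; cellular ATP luminescence as a viability measure; plate controls were DMSO-treated cells for no effect and cell-free wells for full effect; nearly all actives have a fitted effect of over 70% in size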
Procedure, shortened: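 Parental S16 cells, 24 h compound, 37 °C. ATP-luminescence viability; DMSO = 0% activity, empty wells as reference; curves classified by fit quality and efficacy.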

[4] = S16 Schwann cell PMP22 intronic element firefly luciferase assay (AID 624032); details: S16 rat Schwann cells, PMP22 element FLuc, 24 h; series mostly up to 57.5 µM;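 note: plate controls were DMSO for no effect and PTC124 positive control mean for full effect; nearly all actives have a fitted effect of over 30% in size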
Procedure, shortened: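 Rat S16 Schwann cells stably carrying firefly luciferase driven by a PMP22 intronic element, in 10% FBS, treated 24 h at 37 C. ONE-Glo luminescence normalized to PTC124 control and DMSO (0%); curves classed by r2, magnitude and activity.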

[5] = qHTS profiling for inhibitors of Plasmodium falciparum proliferation (AID 504749);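 note: 0% = DMSO vehicle and full inhibition = artemisinin control; nearly all actives have a fitted effect of over 60% in size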; details: P. falciparum in erythrocytes, SYBR Green DNA, 72 h, at 28.7 µM (top of the series)
Procedure, shortened: (§1)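 SYBR Green fluorescence (ex 485 nm, em 535 nm) reports parasite DNA after 72 h compound exposure of infected red cells at 0.3% parasitemia, 2.5% hematocrit; signal normalized to 0.29 uM artemisinin and vehicle wells.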

[6] = system: 3D7; assay: as above; details: P. falciparum in erythrocytes, SYBR Green DNA, 72 h; series mostly up to 28.7 µM
Procedure, shortened: as §1

[7] = system: 7G8; assay: as above; details: P. falciparum in erythrocytes, SYBR Green DNA, 72 h; series mostly up to 28.7 µM
Procedure, shortened: as §1

[8] = system: AA1029; assay: as above; details: P. falciparum in erythrocytes, SYBR Green DNA, 72 h; series mostly up to 28.7 µM
Procedure, shortened: as §1

[9] = system: AS120; assay: as above; details: P. falciparum in erythrocytes, SYBR Green DNA, 72 h; series mostly up to 28.7 µM
Procedure, shortened: as §1

[10] = system: ATS189; assay: as above; details: P. falciparum in erythrocytes, SYBR Green DNA, 72 h; series mostly up to 28.7 µM
Procedure, shortened: as §1

[11] = system: ATS95; assay: as above; details: P. falciparum in erythrocytes, SYBR Green DNA, 72 h; series mostly up to 28.7 µM
Procedure, shortened: as §1

[12] = system: C2A; assay: as above; details: P. falciparum in erythrocytes, SYBR Green DNA, 72 h; series mostly up to 28.7 µM
Procedure, shortened: as §1

[13] = system: CP185; assay: as above; details: P. falciparum in erythrocytes, SYBR Green DNA, 72 h; series mostly up to 28.7 µM
Procedure, shortened: as §1

[14] = system: CP191; assay: as above; details: P. falciparum in erythrocytes, SYBR Green DNA, 72 h; series mostly up to 28.7 µM
Procedure, shortened: as §1

[15] = system: CP192; assay: as above; details: P. falciparum in erythrocytes, SYBR Green DNA, 72 h; series mostly up to 28.7 µM
Procedure, shortened: as §1

[16] = system: CP194; assay: as above; details: P. falciparum in erythrocytes, SYBR Green DNA, 72 h; series mostly up to 28.7 µM
Procedure, shortened: as §1

[17] = system: CP201; assay: as above; details: P. falciparum in erythrocytes, SYBR Green DNA, 72 h; series mostly up to 28.7 µM
Procedure, shortened: as §1

[18] = system: CP203; assay: as above; details: P. falciparum in erythrocytes, SYBR Green DNA, 72 h; series mostly up to 28.7 µM
Procedure, shortened: as §1

[19] = system: CP211; assay: as above; details: P. falciparum in erythrocytes, SYBR Green DNA, 72 h; series mostly up to 28.7 µM
Procedure, shortened: as §1

[20] = system: CP215; assay: as above; details: P. falciparum in erythrocytes, SYBR Green DNA, 72 h; series mostly up to 28.7 µM
Procedure, shortened: as §1

[21] = system: CP217; assay: as above; details: P. falciparum in erythrocytes, SYBR Green DNA, 72 h; series mostly up to 28.7 µM
Procedure, shortened: as §1

[22] = system: CP237; assay: as above; details: P. falciparum in erythrocytes, SYBR Green DNA, 72 h; series mostly up to 28.7 µM
Procedure, shortened: as §1

[23] = system: CP238; assay: as above; details: P. falciparum in erythrocytes, SYBR Green DNA, 72 h; series mostly up to 28.7 µM
Procedure, shortened: as §1

[24] = system: CP247; assay: as above; details: P. falciparum in erythrocytes, SYBR Green DNA, 72 h; series mostly up to 28.7 µM
Procedure, shortened: as §1

[25] = system: CP250; assay: as above; details: P. falciparum in erythrocytes, SYBR Green DNA, 72 h; series mostly up to 28.7 µM
Procedure, shortened: as §1

[26] = system: CP252; assay: as above; details: P. falciparum in erythrocytes, SYBR Green DNA, 72 h; series mostly up to 28.7 µM
Procedure, shortened: as §1

[27] = system: CP256; assay: as above; details: P. falciparum in erythrocytes, SYBR Green DNA, 72 h; series mostly up to 28.7 µM
Procedure, shortened: as §1

[28] = system: CP260; assay: as above; details: P. falciparum in erythrocytes, SYBR Green DNA, 72 h; series mostly up to 28.7 µM
Procedure, shortened: as §1

[29] = system: CP262; assay: as above; details: P. falciparum in erythrocytes, SYBR Green DNA, 72 h; series mostly up to 28.7 µM
Procedure, shortened: as §1

[30] = system: CP265; assay: as above; details: P. falciparum in erythrocytes, SYBR Green DNA, 72 h; series mostly up to 28.7 µM
Procedure, shortened: as §1

[31] = system: CP266; assay: as above; details: P. falciparum in erythrocytes, SYBR Green DNA, 72 h; series mostly up to 28.7 µM
Procedure, shortened: as §1

[32] = system: CP268; assay: as above; details: P. falciparum in erythrocytes, SYBR Green DNA, 72 h; series mostly up to 28.7 µM
Procedure, shortened: as §1

[33] = system: CP269; assay: as above; details: P. falciparum in erythrocytes, SYBR Green DNA, 72 h; series mostly up to 28.7 µM
Procedure, shortened: as §1

[34] = system: CP286; assay: as above; details: P. falciparum in erythrocytes, SYBR Green DNA, 72 h; series mostly up to 28.7 µM
Procedure, shortened: as §1

[35] = system: CP291; assay: as above; details: P. falciparum in erythrocytes, SYBR Green DNA, 72 h; series mostly up to 28.7 µM
Procedure, shortened: as §1

[36] = system: CP297; assay: as above; details: P. falciparum in erythrocytes, SYBR Green DNA, 72 h; series mostly up to 28.7 µM
Procedure, shortened: as §1

[37] = system: CP305; assay: as above; details: P. falciparum in erythrocytes, SYBR Green DNA, 72 h; series mostly up to 28.7 µM
Procedure, shortened: as §1

[38] = system: CP315; assay: as above; details: P. falciparum in erythrocytes, SYBR Green DNA, 72 h; series mostly up to 28.7 µM
Procedure, shortened: as §1

[39] = system: CP325; assay: as above; details: P. falciparum in erythrocytes, SYBR Green DNA, 72 h; series mostly up to 28.7 µM
Procedure, shortened: as §1

[40] = system: CP329; assay: as above; details: P. falciparum in erythrocytes, SYBR Green DNA, 72 h; series mostly up to 28.7 µM
Procedure, shortened: as §1

[41] = system: CP335; assay: as above; details: P. falciparum in erythrocytes, SYBR Green DNA, 72 h; series mostly up to 28.7 µM
Procedure, shortened: as §1

[42] = system: DIV14; assay: as above; details: P. falciparum in erythrocytes, SYBR Green DNA, 72 h; series mostly up to 28.7 µM
Procedure, shortened: as §1

[43] = system: DIV17; assay: as above; details: P. falciparum in erythrocytes, SYBR Green DNA, 72 h; series mostly up to 28.7 µM
Procedure, shortened: as §1

[44] = system: DIV30; assay: as above; details: P. falciparum in erythrocytes, SYBR Green DNA, 72 h; series mostly up to 28.7 µM
Procedure, shortened: as §1

[45] = system: Dd2; assay: as above; details: P. falciparum in erythrocytes, SYBR Green DNA, 72 h; series mostly up to 28.7 µM
Procedure, shortened: as §1

[46] = system: ECU; assay: as above; details: P. falciparum in erythrocytes, SYBR Green DNA, 72 h; series mostly up to 28.7 µM
Procedure, shortened: as §1

[47] = system: FAB9; assay: as above; details: P. falciparum in erythrocytes, SYBR Green DNA, 72 h; series mostly up to 28.7 µM
Procedure, shortened: as §1

[48] = system: GB4; assay: as above; details: P. falciparum in erythrocytes, SYBR Green DNA, 72 h; series mostly up to 28.7 µM
Procedure, shortened: as §1

[49] = system: HB3; assay: as above; details: P. falciparum in erythrocytes, SYBR Green DNA, 72 h; series mostly up to 28.7 µM
Procedure, shortened: as §1

[50] = system: ICS; assay: as above; details: P. falciparum in erythrocytes, SYBR Green DNA, 72 h; series mostly up to 28.7 µM
Procedure, shortened: as §1

[51] = system: JCK; assay: as above; details: P. falciparum in erythrocytes, SYBR Green DNA, 72 h; series mostly up to 28.7 µM
Procedure, shortened: as §1

[52] = system: N140; assay: as above; details: P. falciparum in erythrocytes, SYBR Green DNA, 72 h; series mostly up to 28.7 µM
Procedure, shortened: as §1

[53] = system: P93_24; assay: as above; details: P. falciparum in erythrocytes, SYBR Green DNA, 72 h; series mostly up to 28.7 µM
Procedure, shortened: as §1

[54] = system: P94_40; assay: as above; details: P. falciparum in erythrocytes, SYBR Green DNA, 72 h; series mostly up to 28.7 µM
Procedure, shortened: as §1

[55] = system: PAD; assay: as above; details: P. falciparum in erythrocytes, SYBR Green DNA, 72 h; series mostly up to 28.7 µM
Procedure, shortened: as §1

[56] = system: PC15; assay: as above; details: P. falciparum in erythrocytes, SYBR Green DNA, 72 h; series mostly up to 28.7 µM
Procedure, shortened: as §1

[57] = system: PC26; assay: as above; details: P. falciparum in erythrocytes, SYBR Green DNA, 72 h; series mostly up to 28.7 µM
Procedure, shortened: as §1

[58] = system: PC49; assay: as above; details: P. falciparum in erythrocytes, SYBR Green DNA, 72 h; series mostly up to 28.7 µM
Procedure, shortened: as §1

[59] = system: SC27B; assay: as above; details: P. falciparum in erythrocytes, SYBR Green DNA, 72 h; series mostly up to 28.7 µM
Procedure, shortened: as §1

[60] = system: TAB109; assay: as above; details: P. falciparum in erythrocytes, SYBR Green DNA, 72 h; series mostly up to 28.7 µM
Procedure, shortened: as §1

[61] = system: TAB113; assay: as above; details: P. falciparum in erythrocytes, SYBR Green DNA, 72 h; series mostly up to 28.7 µM
Procedure, shortened: as §1

[62] = system: TAB165; assay: as above; details: P. falciparum in erythrocytes, SYBR Green DNA, 72 h; series mostly up to 28.7 µM
Procedure, shortened: as §1

[63] = system: W2; assay: as above; details: P. falciparum in erythrocytes, SYBR Green DNA, 72 h; series mostly up to 28.7 µM
Procedure, shortened: as §1

CC(=O)OCC(=O)[C@@]1(O)CCC2C3CCC4=CC(=O)CC[C@]4(C)C3=CC[C@@]21C (some centres undefined)
inactive: Potency [1] | Potency [2] | Potency [3] | Potency [4] | activity, negative = inhibition ([5]; parasite line A) 11% | activity, negative = inhibition ([5]; parasite line B) 2.99% | Potency [6] | Potency [7] | Potency [8] | Potency [9] | Potency [10] | Potency [11] | Potency [12] | Potency [13] | Potency [14] | Potency [15] | Potency [16] | Potency [17] | Potency [18] | Potency [19] | Potency [20] | Potency [21] | Potency [22] | Potency [23] | Potency [24] | Potency [25] | Potency [26] | Potency [27] | Potency [28] | Potency [29] | Potency [30] | Potency [31] | Potency [32] | Potency [33] | Potency [34] | Potency [35] | Potency [36] | Potency [37] | Potency [38] | Potency [39] | Potency [40] | Potency [41] | Potency [42] | Potency [43] | Potency [44] | Potency [45] | Potency [46] | Potency [47] | Potency [48] | Potency [49] | Potency [50] | Potency [51] | Potency [52] | Potency [53] | Potency [54] | Potency [55] | Potency [56] | Potency [57] | Potency [58] | Potency [59] | Potency [60] | Potency [61] | Potency [62] | Potency [63]
